# Earlier results in PubChem BioAssay AID977611.
# The whole screen tested about 3,900 compounds, of which about 3,900 (100%) were called active. No cut-off is given here; in the data, nearly all actives have Kd up to about 4200 µM. So high a share suggests a set chosen from earlier hits. The list shows a part of the results. Where a SMILES comes first, the peptide text is derived from it. Non-standard residues stand in square brackets, D forms with d. Square brackets hold non-standard residues; d marks the D form. Residues, ends and D or L forms follow the SMILES beside them. Peptide text beside a SMILES is read from it. [ ]: non-standard residue; d: D form. Orn(CH(NH2)2) = NC(N)NCCC[C@H](N)C(=O)O; Lys(Me2) = CN(C)CCCC[C@H](N)C(=O)O
# Experiment: PubChem AID 977611
# Settings: PDB protein-ligand complexes, literature Kd
molecule,measurement,setting,value
C[C@H](CCCCN(C)C)NC(=O)[C@@H](N)CCCNC(N)N,Kd,"protein: Tumor suppressor p53-binding protein 1, PDB entry 2ig0",19700 nM (active)
CC(C)C[C@H](NC(=O)[C@H](C)NC(=O)[C@H](Cc1c[nH]c2ccccc12)NC(=O)[C@H](Cc1ccc(O)cc1)NC(=O)[C@H](CCC(=O)O)NC(=O)[C@H](C)NC(=O)[C@H](Cc1ccccc1)NC(=O)[C@H](CO)NC(=O)[C@@H](N)[C@@H](C)O)C(=O)N[C@@H](CC(C)C)C(=O)N[C@@H](CO)C(=O)O,Kd,"protein: human MDM2, PDB entry 3lnz",0.49 nM (active)
CC(C)C[C@H](NC(=O)[C@H](CC(C)C)NC(=O)[C@H](CC(N)=O)NC(=O)[C@H](Cc1c[nH]c2ccccc12)NC(=O)[C@H](Cc1ccc(O)cc1)NC(=O)[C@H](CCC(=O)O)NC(=O)[C@H](C)NC(=O)[C@H](Cc1ccccc1)NC(=O)[C@H](CO)NC(=O)[C@@H](N)[C@@H](C)O)C(=O)N[C@H](C=O)CO (H-TSFAEYWNLLS-aldehyde),Kd,"protein: E3 ubiquitin-protein ligase Mdm2, PDB entry 3eqs",3.3 nM (active)
CC(C)[C@H](N)C(=O)N[C@@H](Cc1ccc(O)cc1)C(=O)N[C@@H](Cc1c[nH]c2ccccc12)C(=O)N[C@@H](Cc1ccccc1)C(=O)O (H-VYWF-OH),Kd,"protein: Protease degS, PDB entry 2r3y",3200 nM (active)
C[C@H](N)C(=O)N[C@@H](CCCNC(N)N)C(=O)N[C@H](C(=O)O)[C@@H](C)O,Kd,"protein: ING4, PDB entry 2vnf",3000 nM (active)
C[C@H](NC(=O)CNC(=O)[C@@H](N)CS)C(=O)N[C@@H](CCCNC(N)N)C(=O)O (H-CGA[Orn(CH(NH2)2)]-OH),Kd,"protein: ?-chain of Hepatocyte growth factor-like protein, PDB entry 2asu",1 nM (active)
C[C@H](N)C(=O)N[C@@H](CCCNC(N)N)C(=O)N[C@H](C(=O)N[C@@H](C)C(=O)O)[C@@H](C)O (H-A[Orn(CH(NH2)2)]TA-OH),Kd,"protein: WD-repeat protein 5(WDR523), PDB entry 2h9p",192000 nM (active)
C[C@H](N)C(=O)N[C@@H](CCCNC(N)N)C(=O)N[C@H](C(=O)N[C@@H](CCCCN)C(=O)N[C@@H](C)C(=O)O)[C@@H](C)O (H-A[Orn(CH(NH2)2)]TKA-OH),Kd,"protein: Baculoviral IAP repeat-containing protein 5, human Survivin, PDB entry 3uef",21000 nM (active)
C[C@@H](O)[C@H](NC(=O)CNC(=O)[C@@H](N)CCCNC(N)N)C(=O)O,Kd,"protein: Proto-oncogene tyrosine-protein kinase Src, PDB entry 4hxj",74300 nM (active)
OC[C@H]1CN[C@@H](O)[C@@H](O)[C@@H]1O,Kd,"protein: MANNOSYL-OLIGOSACCHARIDE 1,2-ALPHA-MANNOSIDASE, PDB entry 4ayr",99 nM (active)
C[C@H]1NC(=NCCC[C@H](N)C(=O)O)N[C@H]1O,Kd,"protein: Advanced glycosylation end product-specific receptor V domain, PDB entry 2mov",40 nM (active)
H-AGGPTIEEVD-OH,Kd,"protein: Protein UNC-45, PDB entry 4i2w",121000 nM (active)
C[C@H](N)C(=O)N[C@@H](C)C(=O)N[C@@H](CCCCN(C)C)C(=O)N[C@@H](CO)C(=O)N[C@H](C(=O)NCC(=O)NCC(=O)O)[C@@H](C)O (H-AA[Lys(Me2)]STGG-OH),Kd,"protein: Euchromatic histone-lysine N-methyltransferase 1(Glp), PDB entry 3b95",7000 nM (active)
C[C@H](NC(=O)[C@H](CCCCN)NC(=O)[C@H](CCCCN)NC(=O)[C@H](CCCCN)NC(=O)[C@@H](NC(=O)[C@H](CO)NC(=O)CNC(=O)[C@H](CCCCN)NC(=O)[C@@H]1CCCN1C(=O)[C@H](CCC(=O)O)NC(=O)[C@@H]1CCCN1C(=O)[C@H](CCC(=O)O)NC(=O)[C@H](CCCCN)NC(=O)[C@H](CCCNC(N)N)NC(=O)[C@H](CCCCN)NC(=O)[C@H](C)NC(=O)[C@@H](N)CO)[C@@H](C)O)C(=O)N[C@@H](CCCCN)C(=O)N[C@H](C(=O)O)[C@@H](C)O (H-SAK[Orn(CH(NH2)2)]KEPEPKGSTKKKAKT-OH),Kd,"protein: Importin subunit alpha-2, PDB entry 3uvu",42 nM (active)
C[C@H](N)C(=O)N1CCC[C@H]1C(=O)N1CCC[C@H]1C(=O)NCC(=O)N[C@H](C(=O)N[C@@H](C)C(=O)N[C@@H](CCCNC(N)N)C(=O)N[C@@H](CCCNC(N)N)C(=O)N[C@@H](CCCCN)C(=O)N[C@@H](CCCNC(N)N)C(=O)N[C@@H](CCCCN)C(=O)N[C@@H](C)C(=O)N[C@@H](CC(=O)O)C(=O)N[C@@H](CO)C(=O)O)[C@@H](C)O (H-APPGTA[Orn(CH(NH2)2)][Orn(CH(NH2)2)]K[Orn(CH(NH2)2)]KADS-OH),Kd,"protein: Signal recognition particle 43 kDa protein, chloroplast, PDB entry 2hug",1060 nM (active)
CC(C)[C@H](NC(=O)[C@@H]1CCCN1C(=O)[C@@H](N)Cc1ccc(O)cc1)C(=O)N[C@@H](CCCCN)C(=O)N[C@@H](CCCCN)C(=O)N[C@@H](CCCCN)C(=O)N[C@@H](C)C(=O)N[C@@H](CCCNC(N)N)C(=O)N[C@@H](CCCCN(C)C)C(=O)N[C@@H](CO)C(=O)N[C@@H](C)C(=O)NCC(=O)O (H-YPVKKKA[Orn(CH(NH2)2)][Lys(Me2)]SAG-OH),Kd,"protein: Human Chromobox Homolog 3 (CBX3), PDB entry 3tzd",52000 nM (active)
H-DPGEGPST-OH,Kd,"protein: Ubiquitin carboxyl-terminal hydrolase 7(USP7), PDB entry 1yy6",860 nM (active)
C[C@H](N)C(=O)N[C@@H](CCCNC(N)N)C(=O)N[C@H](C(=O)N[C@@H](CCCCN(C)C)C(=O)N[C@@H](CCC(N)=O)C(=O)N[C@H](C(=O)N[C@@H](C)C(=O)N[C@@H](CCCNC(N)N)C(=O)N[C@@H](CCCCN(C)C)C(=O)N[C@@H](CO)C(=O)N[C@H](C(=O)NCC(=O)NCC(=O)N[C@@H](CCCCN)C(=O)N[C@@H](C)C(=O)N1CCC[C@H]1C(=O)NCC(=O)NCC(=O)O)[C@@H](C)O)[C@@H](C)O)[C@@H](C)O,Kd,"protein: heterochromatin protein 1 (HP1), PDB entry 1guw",1900 nM (active)
C[C@H](NC(=O)[C@@H](NC(=O)CNC(=O)[C@@H]1CCCN1C(=O)[C@@H]1CCCN1C(=O)[C@H](C)NC(=O)[C@H](CCCCN)NC(=O)[C@@H](N)CCC(N)=O)[C@@H](C)O)C(=O)N[C@@H](CCCNC(N)N)C(=O)N[C@@H](CCCNC(N)N)C(=O)N[C@@H](CCCCN)C(=O)N[C@@H](CCCNC(N)N)C(=O)N[C@@H](CCCCN)C(=O)O (H-QKAPPGTA[Orn(CH(NH2)2)][Orn(CH(NH2)2)]K[Orn(CH(NH2)2)]K-OH),Kd,"protein: A. thaliana cpSRP43 Delta CD3, PDB entry 3ui2",430 nM (active)
